Screens: PubChem BioAssay, National Center for Advancing Translational Sciences (NCATS)
Many of the other results were omitted from the sample, so hits are more common in it than they were.
HT1080 IDH1KD tx – HT-1080 IDH1 knockdown cell toxicity (counter line) | Potency, µM (series often up to 46.1 µM), without a hit: at the highest dose activity, negative = toxicity, actives largely listed as cytotoxic | actives 2% (n = 360,000) | AID 686971 | HT-1080 IDH1 knockdown viability, ATP luminescence, 48 h;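 further: potency means the concentration at half of the fitted maximal effect; 0% = DMSO wells and -100% = cell-free medium wells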
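CellTiter-Glo luminescence after 48 h compound exposure at 37 degrees C of IDH1-knockdown HT-1080 cells in 5% FBS RPMI. %Activity scaled between DMSO wells and cell-free media wells, with curves fitted and assigned curve classes.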
HT1080NT lethal – kills 2HG-producing HT-1080-NT fibrosarcoma cells; AID 686970; Potency, µM (highest dose often 46.1 µM), for the others: at the highest dose activity, negative = less viability, hits mostly cytotoxic; HT-1080-NT fibrosarcoma viability, CellTiter-Glo ATP luminescence, 48 h; actives 1.6% (n = 360,000);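 further: NT is the 2HG producing partner of a matched IDH1 knockdown line; potency means the concentration at half of the fitted maximal effect; 0% = DMSO-treated cells and -100% = media-only wells without cells; nearly all actives have a fitted effect of over 55% in size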
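Toxicity toward the 2HG-producing NT line was scored as %Activity, normalised to DMSO and no-cell wells, from CellTiter-Glo luminescence after 48 hours' treatment.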
DT40 TDP1 no CPT – qHTS for Inhibitors of human tyrosyl-DNA phosphodiesterase 1 (TDP1): qHTS in cells in absence of CPT; DT40 Tdp1-/- hTDP1 cells, no CPT, ATP luminescence, 48 h; Potency, µM (highest dose often 46.2 µM), for inactives: top-dose activity change, negative = growth inhibition, most hits filed as inhibitors; actives 15% (n = 420,000); AID 686978, 2013; further: potency means the concentration at half of the fitted maximal effect; nearly all actives have a fitted effect of over 55% in size
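DT40 Tdp1-/-;hTDP1 cells, no CPT (DMSO vehicle only), 400 cells/well; compounds pin-transferred; ≥48 hr, 37 °C; CellTiter-Glo 30 min RT dark, luminescence read.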
12-LOX inh – blocks human arachidonate 12S-lipoxygenase. Potency, µM (titrated, usually from 108 µM), without a hit: top-dose activity change, negative = inhibition, most hits filed as inhibitors. actives 1.1% (n = 580,000). purified 12hLO, xylenol orange hydroperoxide absorbance; further: potency means the concentration at half of the fitted maximal effect
Target sequence (P18054 whole entry, looked up): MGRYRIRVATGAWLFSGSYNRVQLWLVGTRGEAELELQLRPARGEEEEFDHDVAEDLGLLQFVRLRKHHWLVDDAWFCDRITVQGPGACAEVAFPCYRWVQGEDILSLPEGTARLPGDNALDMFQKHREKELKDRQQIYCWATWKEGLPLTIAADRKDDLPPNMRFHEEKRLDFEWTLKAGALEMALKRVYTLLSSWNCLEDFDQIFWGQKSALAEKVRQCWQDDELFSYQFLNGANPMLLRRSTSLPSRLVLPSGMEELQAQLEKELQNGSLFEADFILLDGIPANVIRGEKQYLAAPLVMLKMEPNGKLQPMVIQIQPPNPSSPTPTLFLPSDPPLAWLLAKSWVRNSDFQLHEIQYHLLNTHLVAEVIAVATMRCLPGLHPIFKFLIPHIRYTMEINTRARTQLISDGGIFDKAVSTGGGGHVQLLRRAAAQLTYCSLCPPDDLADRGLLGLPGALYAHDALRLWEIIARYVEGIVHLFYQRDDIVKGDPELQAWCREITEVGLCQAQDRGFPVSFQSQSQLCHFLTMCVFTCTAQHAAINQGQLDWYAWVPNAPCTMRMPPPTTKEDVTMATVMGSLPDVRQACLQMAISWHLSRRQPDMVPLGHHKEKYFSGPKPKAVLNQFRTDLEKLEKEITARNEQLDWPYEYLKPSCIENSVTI
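Purified human 12hLO (150 nM final) in 25 mM Hepes, 0.01% Triton X-100, pH 7.0 was preincubated 15 min at room temperature with compound. Then 40 uM arachidonic acid was added, 30 min. Hydroperoxide was read by Fe-XO absorbance ratio 573/405 nm.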
IL-1B inflam inh – inflammasome signaling inhibition, IL-1 beta readout | actives 4.7% (n = 360,000) | activity change, % at 57.5 µM | THP-1 LPS/ATP IL-1B secretion, AlphaLISA, 16 h; hits give low values | AID 743279; in the data active means activity change below about -50%; inconclusive means mostly about -30% to -49%
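Secreted IL-1B measured by AlphaLISA bead assay after 16 h compound exposure of THP-1 cells; compounds (final up to 57.5 uM) added 1 h before LPS (250 ng/mL) and ATP (1.25 mM) stimulation; lower signal means less secretion.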
TDP1 cell CPT – DT40-hTDP1 cell growth loss with CPT | actives 12% (n = 420,000) | Potency, µM (top dose mostly 46.2 µM), without a hit: top-dose activity change, negative = growth inhibition, hits mostly inhibitors | chicken DT40 Tdp1-/-;hTDP1 cells + 20 nM CPT, ATP luminescence, 48 h; further: potency means the concentration at half of the fitted maximal effect; nearly all actives have a fitted effect of over 55% in size
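Cell growth measured by CellTiter-Glo luminescence after a minimum 48 h, 37 C compound exposure with 20 nM CPT in Tdp1-knockout DT40 cells stably expressing hTDP1, seeded 400/well; qHTS titration format.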
Numbers without * were called inactive; ? = inconclusive; . = no result shown; [ ] = dose if it differs, or a comment. Unless noted, the call rests on the fitted dose curve; in most records, active means well fitted curve in the direction sought with a large enough effect; inconclusive means small, poorly fitted or top-dose-only effect, or another doubt; inactive means no such curve, though single readings can be large; an effect the other way counts as inactive or inconclusive. Unless noted, on the % scale 0 is the no-effect control and ±100 the full control effect.

SMILES	HT1080 IDH1KD tx	HT1080NT lethal	DT40 TDP1 no CPT	12-LOX inh	IL-1B inflam inh	TDP1 cell CPT
O=C(Nc1ccccc1Cl)NC1CCCCCCC1	-0.7%	16.7%	9.2%	-17.6%	-15.1	-14.4%
COc1cc(C(=O)N(C(C)C)C2CCCCC2)cc(OC)c1OC	2.4%	2.0%	10.3µM*	-14.0%	20.5	11.6µM*
COc1ccc(-c2cc(-c3nnc(COC(=O)C4CC4)o3)c3ccccc3n2)cc1OC	1.4%	-10.4%	9.2µM*	-5.2%	9.8	?
Cc1noc(C)c1CN1CCNc2cnc(OCc3cccnc3)cc2C1	.	.	.	6.3%[176 µM]	.	.
Cc1csc2c(N3CCN(C(=S)Nc4ccc(C(F)(F)F)cc4)CC3)ncnc12	-4.1%	-14.1%	?	-2.3%	12.0	?
CCN(CC)S(=O)(=O)c1cccc(-c2nnc(SCC(=O)c3cc(C)n(C)c3C)o2)c1	10.6%	14.9%	20.6µM*	16.3%	-24.8	20.6µM*
COc1cc(C)ccc1OCCSc1nc2ccc(NC(=O)c3ccccc3F)cc2s1	.	.	-18.2%	-5.6%	.	?
COc1ccc(-c2cc3ccc(OC(=O)N4CCOCC4)cc3oc2=O)cc1	.	.	.	-2.1%	.	.
Cc1cc(C(=O)Cn2nc(C(=O)O)c3ccccc3c2=O)c(C)n1CC(F)(F)F	-19.6%	-12.1%	-4.0%	?	-2.0	-9.6%
CSC1=N/C(=C\c2cccc(Cl)c2)C(=O)N1N(C)C	17.9%	16.4%	20.6µM*	0.0%	5.4	?
COc1ccc(C(=O)NC(Nc2ccc(C)cc2)C(Cl)(Cl)Cl)cc1 (configuration not stated)	?	-17.3%	18.4µM*	-19.4%	-71.5*	20.6µM*
COc1ccc(-c2sc3cc4c(cc3c2-c2ccc(OCCN3CCCCC3)cc2)OCO4)cc1	1.0%	-2.7%	20.6µM*	.	5.6	16.4µM*
CC[C@]1(O)C[C@@H]2CN(CCc3c([nH]c4ccccc34)[C@@](C(=O)OC)(c3cc4c(cc3OC)N(C=O)[C@@H]3C45CCN4CC=C[C@](CC)([C@H]45)[C@@H](OC(C)=O)[C@]3(O)C(=O)OC)C2)C1 (some centres not stated)	.	.	.	9.2%	.	.
Cc1c(Cl)cccc1NC(=S)NNc1ncc(C(F)(F)F)cc1Cl	?	?	?	-14.6%	-69.3*	?
CC[C@H]1CN(C(=O)C2CC2)CC[C@H]1CC(=O)N1CCC(C(=O)OC)CC1	.	.	.	22.4%[176 µM]	.	.
CSc1nc(N)nc2c1ncn2CC(=O)NCC(c1ccccc1)c1ccccc1	-3.9%	-1.7%	20.6µM*	75.5%	24.7	14.6µM*
CCC[C@H]1NC(=O)[C@H](C)N(C)C(=O)C(C)(C)C(=O)C(C)NC(=O)[C@H](Cc2ccc(OC)cc2)N(C)C(=O)[C@H](C(C)C)N(C)C(=O)CNC(=O)[C@H](CC(C)C)N(C)C(=O)CNC(=O)[C@H]([C@@H](C)CC)OC(=O)[C@H]1C (some centres not stated)	1.03µM*	0.82µM*	0.0206µM*	?	-28.7	0.0326µM*
CC(C)(C)c1ccc(S(=O)(=O)NNC(=O)C2CCN(Cc3cccc(F)c3)CC2)cc1	-28.6%	-26.8%	-11.8%	1.6%	-54.2*	-3.0%
CN1CCC[C@@H]1CCNC(=O)c1c(-c2ccc3c(c2)OCO3)noc1-c1ccsc1	-0.9%	-3.3%	-14.2%	?	-76.4*	-14.6%
CC(=O)Nc1cccc(C(=O)N(C)C(C)c2cccs2)c1 (configuration not stated)	.	.	.	1.0%	.	.
CC(C)C(=O)N1Cc2ccccc2CC2(CCCN(CC3CCOCC3)C2)C1 (configuration not stated)	.	.	.	7.8%[12.5 µM]	.	.
CN(c1ccc(OCC(=O)OCC(=O)Nc2ccccc2)cc1)S(=O)(=O)c1ccc(F)cc1	3.4%	-6.2%	1.9%	-2.4%	13.1	34.9%
NC(c1csc(NC(=O)Nc2ccccc2Cl)n1)C1CCCCC1 (configuration not stated)	?	?	16.4µM*	1.6%	0.0	23.1µM*
Cc1cc([N+](=O)[O-])nn1CC(=O)N/N=C/c1ccc(O)cc1O	?	?	6.51µM*	-18.6%	249.2	8.2µM*
N#Cc1cccc(C(=O)/C=C/c2ccsc2)c1	.	.	.	0.6%	.	.
SMILES	HT1080 IDH1KD tx	HT1080NT lethal	DT40 TDP1 no CPT	12-LOX inh	IL-1B inflam inh	TDP1 cell CPT
O=C(Cn1c(=O)oc2ccccc21)Nc1ccccc1Cl	-0.9%	3.7%	?	?	3.3	-1.5%
Cc1ccc(C(NC(=O)CSc2nnnn2C2CCCCC2)c2cccs2)cc1 (configuration not stated)	.	.	.	0.9%	.	.
Cc1ccccc1NC(=O)C(C)c1cccc(C(=O)c2ccccc2)c1 (configuration not stated)	11.7%	4.9%	?	6.0%	26.6	-14.5%
CC(C)(C)S(=O)(=O)/C(C#N)=N/Nc1ccc(Cl)cc1	?	?	14.6µM*	?	-20.5	?
CC(=O)N1CC2(CCN(Cc3nnc(-c4ccco4)o3)CC2)CC1C(=O)O (configuration not stated)	.	.	.	99.1%	.	.
N#C/C(=C\c1ccc(O)c(O)c1)S(=O)(=O)c1ccccc1	-15.0%	-2.2%	-19.9%	3.16µM*	21.6	-8.0%
O=C(c1cccc(F)c1)N1CCC2(CC1)CCN(c1cccc(-c3ccccc3)c1)CC2	.	.	16.4µM*	?	.	?
Cc1cc(C)c(C#N)c(SCCN2CCOCC2)n1	10.7%	-1.3%	12.4%	51.8%	-10.7	27.9%
CN1/C(=C\C=Nc2cc(S(=O)(=O)N3CCOCC3)ccc2N2CCOCC2)C(C)(C)c2ccccc21	2.5%	-2.0%	20.6µM*	?	-6.3	?
O=C(O)C1(c2cccc(Br)c2)CCOCC1	.	.	.	-2.3%	.	.
CC1Cc2nc(SCC(=O)NC3CCCCC3)n(C)c(=O)c2S1 (configuration not stated)	9.6%	1.4%	-22.0%	-14.7%	25.0	-29.9%
Clc1ccc(N2CCN(c3cnc4ccccc4n3)CC2)cc1	1.4%	5.4%	?	-13.8%	-9.1	23.1µM*
CC1(c2ccccc2)NC(=O)N(CC(=O)Nc2ccc3c(c2)OCO3)C1=O (configuration not stated)	-0.6%	-1.4%	-9.4%	-13.0%	0.0	-12.6%
Cn1nnnc1NCc1cccc(Cl)c1	-1.3%	2.4%	0.3%	1.9%	-2.8	-14.8%
COc1cc(C(=O)Nc2ccccc2C(=O)Nc2ccccn2)cc(OC)c1OC	-1.0%	1.7%	3.26µM*	?	29.6	4.61µM*
CC(C)C(=O)Nc1c(-c2cccs2)c(=O)c2ccccc2n1C	7.2%	2.6%[9.24 µM]	-7.1%	3.0%	3.6	0.1%
COc1cc(/C=N/Nc2cccc(C)c2)cc(Br)c1O	?	?	4.2%	2.82µM*	-22.3	5.7%
